Test results taken from the supplement of paper PMC6555819.

Assays:
Assay in all cases: PBM binding z-score (relative to random genomic background probes); higher = stronger binding; sequences stand for … in GC…GCGATTGACAGCGTAGAATGAAGG
[1] = tested on: PPARg:RXRa DBDmut IVT, anti-RXR (DBD mutation: RXRa K156A/R161A, NR concentration 270 nM, RXRa partner concentration 90 nM)
How it was run: (§1)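 Probes were double-stranded and carried 34-nt variable regions with direct-repeat seeds, single-nucleotide variants, half-site ablations and random human genomic background sequences, printed on custom Agilent 4×180K protein-binding microarrays. Arrays were incubated 1 h with ligand-free nuclear receptor dimers in PBS pH 7.4, 2% milk, 0.02% Triton X-100, 1 mM DTT, 0.2 mg/mL BSA and 0.4 mg/ml salmon testes DNA. Antibodies against each partner (one per run) detected binding, and scanned fluorescence was regression-normalized. Binding z-scores use the random background probes as reference.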

[2] = tested on: PPARg:RXRa IVT, anti-PPARg (NR concentration 270 nM, RXRa partner concentration 90 nM)
How it was run: as §1

[3] = tested on: PPARg DBDmut:RXRa IVT, anti-PPARg (DBD mutation: PPARg1 K132A/R137A, NR concentration 270 nM, RXRa partner concentration 90 nM)
How it was run: as §1

[4] = tested on: PPARg DBDmut IVT, anti-PPARg (DBD mutation: PPARg1 K132A/R137A, NR concentration 270 nM)
How it was run: as §1

[5] = tested on: PPARg homodimer (NR concentration 180 nM)
How it was run: as §1

[6] = tested on: PXR:RXRa (NR concentration 270 nM, RXRa partner concentration 90 nM)
How it was run: as §1

[7] = tested on: PXR homodimer (NR concentration 270 nM)
How it was run: as §1

[8] = tested on: RARa homodimer (NR concentration 270 nM)
How it was run: as §1

[9] = tested on: RARb:RXRa (NR concentration 270 nM, RXRa partner concentration 90 nM)
How it was run: as §1

[10] = tested on: RARb homodimer (NR concentration 270 nM)
How it was run: as §1

[11] = tested on: RARg:RXRa (NR concentration 270 nM, RXRa partner concentration 90 nM)
How it was run: as §1

[12] = tested on: RARg homodimer (NR concentration 270 nM)
How it was run: as §1

[13] = tested on: RXRa DBDmut IVT, anti-RXR (DBD mutation: RXRa K156A/R161A, NR concentration 90 nM)
How it was run: as §1

[14] = tested on: RXRa homodimer (NR concentration 180 nM)
How it was run: as §1

[15] = tested on: THRa:RXRa (NR concentration 90 nM, RXRa partner concentration 90 nM)
How it was run: as §1

[16] = tested on: THRa homodimer (NR concentration 90 nM)
How it was run: as §1

[17] = tested on: VDR homodimer (NR concentration 270 nM)
How it was run: as §1

[18] = tested on: VDR:RXRa (NR concentration 270 nM, RXRa partner concentration 90 nM)
How it was run: as §1

[19] = tested on: RARa:RXR (NR concentration 270 nM, RXRa partner concentration 90 nM)
How it was run: as §1

Sequence	PBM binding z-score [1]	PBM binding z-score [2]	PBM binding z-score [3]	PBM binding z-score [4]	PBM binding z-score [5]	PBM binding z-score [6]	PBM binding z-score [7]	PBM binding z-score [8]	PBM binding z-score [9]	PBM binding z-score [10]	PBM binding z-score [11]	PBM binding z-score [12]	PBM binding z-score [13]	PBM binding z-score [14]	PBM binding z-score [15]	PBM binding z-score [16]	PBM binding z-score [17]	PBM binding z-score [18]	PBM binding z-score [19]
GACACAGGGTCAGCTAGAGGCCAGAGTATGGAAA	0.69	1.9	-0.301	-0.892	1.74	2.92	-0.286	-0.561	4.26	3.17	6.46	4.41	1.3	4.1	3.1	-0.0446	0.591		
CGTCCAAGGTCATAAGAGGTCAGTGAAGACAGAT	3.48	4.2	2.03	-0.112	7.68	7.11	7.52	4	5.47	5.16	7.1	7.88	4.16	7.05	5.23	3.25	5.57		
CAAACTAGGTCACCGGAAGGTCAAAGTTCGCATG	8.66	9.06	4.1	1.26	7.21	6.49	3.62	3.06	5.44	5.7	8.56	7.83	2.41		4.59	3	4.52	6.38	
CCAGACAGGTGAAAGGTCACTCAGTCTGGTACGC	2.78	5.19	0.814	0.242	3.92	5.74	1.88	1.75	4.91	4.99	6.66	5.89	1.18		3.75	1.02	2.37		
ATACCAAGGTTATCGTGAGGTCGTTGATACTAAC	0.718	1.31	1.06	0.559	1.6	4.73	2.85	1.45	2.47	2.36	4.49	2	2.26	3.2	4.2	2.91	3.67		
CGGCCAAGGTCAAAGGTCAGTGAAGAGATGACGG	3.94	5.66	0.246	-0.114	7.63	7.3	1.98	4.91	6.06	5.37	9.05	8.47	3.57		4.99	2.52	3.31	6.67	
TCTAGTTGGTTACGGAGGTCACACACGACGGGTA	1.85	2.98	1.22	0.724	3.22	4.22	1.44	2.34	3.25	3.79	4.2	3.66	1.12	4.33	3.52	2.49	3.21		
TCTCGGAGGACACGAAAGGGCAGAGCTCGACATC	1.43	0.279	-1.54	-1.04	-0.108		-0.585	-0.203	2.42	2.21	1.52	2.06	0.584	0.474	1.76	0.0765	-0.17	-0.0327	0.468
GCTAGTAGGTCAGTAAAAGGTCACACACCGGTCG	7.2	7.29	3.2	3.78	6.95	5.97	1.43	2.9	5.4	6.06		7.14	0.784	6.4	4.27	1.97	2.37		
CAAGCTAGGTCAAAGGTCAAAGTCGAGCCAACCA	5.45	6.94	1.27	-0.285	5.21		1.5	2.23	6.05	5.17	9.17	8.1	3.05	10.6	4.96	1.45	3.39		9.03
GATACAGGGGCAAGGCCAGAGTACGCGTATTGAT	0.794	0.691	-0.76	-0.28	0.334		0.0474	-0.216	1.65	1.19	0.895	1.33	0.352	0.544	0.311	-0.32	0.636	0.153	0.0151
TAGCCAAGGTCAGATCGGGCCAGTATACGCTATA	0.246	1.81	0.476	-0.254	1.38		-0.349	-0.193	4.3	3.41	4.59	5.1	1.75	3.58	4.32	1.09	1.11	3.07	2.61
ATGTGTAGGTTACATCCGGGTCATTCAGGCTATG	2.96	4.13	1.02	1.88	3.03		2.51	1.12	2.37	3.32	3.75	2.19	0.811	2.95	3.94	2.75	3.1	4.22	4.01
AGTGAAAGTTCAGGACGAGGTAACGTAAAGCACG	-0.565	1.36	0.759	0.589	1.57		1.41	0.544	4.14	3.13	4.55	4.38	2.84	2.54	3.93	1.95	2.34		2.9
CCTTACAGGTCAAGGTTATAGCACGGGTGGTACG	3.89	4.19	0.977	0.925	3.36		0.575	1.94	4.65	3.78	5.27	5.53	1.83	4.72	3.18	1.33	1.73	3.41	4.39
